Source: PubChem BioAssay AID1159580 (chemical genetic matrix, 2015)
Where “and” joins values, the source holds several entries; their conditions need not be identical. Equal values may be shown once. Hit rate of the full screen: of about 5,500 compounds, about 2,000 (36%) were called active. Inconclusive results (about 18%) are left out. Rule as the data show it: active = normalized growth mostly below about 0.91 (no sharp cut-off); inconclusive = no clear call, values can overlap the other calls; inactive = mostly above about 0.92. The list shows a part of the results.

Test: chemical genetic growth profiling, strain panel (AID 1159580);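 also: tested at 20 µM; growth read once vehicle control cultures reached saturation at 30 °C; 1 = growth at the plate median or of vehicle wells; lower values mean less growth of the strain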
Settings: S. cerevisiae deletion strains, growth OD

Measured: normalized growth

CC(C)(C)CC(C)(C)c1ccc(OCCOCC[N+](C)(C)Cc2ccccc2)cc1
inactive: locus YAL013W, strain DEP1, stronger effect = lower value 0.983 | locus YBR229C, strain ROT2, stronger effect = lower value 1.02 | locus YCL029C, strain bik1, stronger effect = lower value 0.986 | locus YDL035C, strain GPR1, stronger effect = lower value 1.01 | locus YDL074C, strain BRE1, stronger effect = lower value 0.954 | locus YDL101C, strain DUN1, stronger effect = lower value 0.988 | locus YDL134C, strain PPH21, stronger effect = lower value 0.995 | locus YDL185W, strain tfp1, stronger effect = lower value 1 | locus YDL192W, strain arf1, stronger effect = lower value 0.976 | locus YDR101C, strain arx1, stronger effect = lower value 0.991 | locus YDR150W, strain NUM1, stronger effect = lower value 1 | locus YDR162C, strain NBP2, stronger effect = lower value 0.911 | locus YDR318W, strain mcm21, stronger effect = lower value 0.997 | locus YDR388W, stronger effect = lower value 1 | locus YDR502C, strain sam2, stronger effect = lower value 0.988 | locus YEL061C, strain CIN8, stronger effect = lower value 0.999 | locus YER110C, stronger effect = lower value 0.992 | locus YER155C, strain BEM2, stronger effect = lower value 1.03 | locus YER167W, strain BCK2, stronger effect = lower value 1.02 | locus YGL078C, strain dbp3, stronger effect = lower value 0.988 | locus YGL086W, strain mad1, stronger effect = lower value 0.984 | locus YGL248W, strain PDE1, stronger effect = lower value 0.99 | locus YGR078C, strain PAC10, stronger effect = lower value 0.917 | locus YGR135W, strain pre9, stronger effect = lower value 0.994 | locus YGR252W, strain gcn5, stronger effect = lower value 0.98 | locus YHR079C, strain IRE1 (second series), stronger effect = lower value 0.991 | locus YHR094C, strain hxt1, stronger effect = lower value 0.985 | locus YHR129C, strain ARP1, stronger effect = lower value 0.994 | locus YHR200W, strain rpn10, stronger effect = lower value 0.993 | locus YIL066C, strain RNR3, stronger effect = lower value 0.994 | locus YIL073C, strain SPO22, stronger effect = lower value 0.865 | locus YIL125W, strain kgd1, stronger effect = lower value 0.991 | locus YIR030C, strain dcg1, stronger effect = lower value 0.985 | locus YJL134W, strain LCB3, stronger effect = lower value 1 | locus YJL168C, strain set2, stronger effect = lower value 0.999 | locus YJL187C, strain SWE1 (second series), stronger effect = lower value 0.989 | locus YJR043C, strain POL32, stronger effect = lower value 1.03 | locus YKL009W, strain mrt4, stronger effect = lower value 0.965 | locus YKL068W, stronger effect = lower value 1.01 | locus YKL085W, strain MDH1 (second series), stronger effect = lower value 1 | locus YKL085W, strain MDH1, stronger effect = lower value 1 | locus YLR039C, strain RIC1, stronger effect = lower value 0.781 | locus YLR058C, strain SHM2, stronger effect = lower value 0.996 | locus YLR102C, strain apc9, stronger effect = lower value 0.992 | locus YLR262C, strain YPT6, stronger effect = lower value 0.832 | locus YLR268W, strain sec22, stronger effect = lower value 0.974 | locus YLR330W, strain CHS5, stronger effect = lower value 0.993 | locus YLR342W, strain FKS1 (second series), stronger effect = lower value 0.998 | locus YLR371W, strain rom2, stronger effect = lower value 0.992 | locus YLR418C, strain cdc73, stronger effect = lower value 0.871 | locus YML016C, strain PPZ1, stronger effect = lower value 1.01 | locus YML032C, strain rad52, stronger effect = lower value 0.99 | locus YML124C, strain tub3, stronger effect = lower value 0.989 | locus YMR078C, strain ctf18, stronger effect = lower value 0.986 | locus YMR223W, strain ubp8, stronger effect = lower value 0.989 | locus YMR263W, strain SAP30, stronger effect = lower value 0.991 | locus YMR307W, strain GAS1, stronger effect = lower value 1.06 | locus YNL067W, strain RPL9B, stronger effect = lower value 0.977 | locus YNL233W, strain BNI4, stronger effect = lower value 0.984 | locus YNL250W, strain rad50, stronger effect = lower value 0.989 | locus YNL271C, strain bni1, stronger effect = lower value 0.978 | locus YNL298W, strain CLA4, stronger effect = lower value 1.01 | locus YNL307C, strain MCK1, stronger effect = lower value 0.937 | locus YNR052C, strain pop2, stronger effect = lower value 0.99 | locus YOL006C, strain TOP1, stronger effect = lower value 0.864 | locus YOL012C, strain htz1 1.63 | locus YOL147C, strain pex11, stronger effect = lower value 0.985 | locus YOR061W, strain CKA2, stronger effect = lower value 1.01 | locus YOR069W, strain VPS5, stronger effect = lower value 1.01 | locus YOR136W, strain idh2, stronger effect = lower value 0.986 | locus YOR144C, strain elg1, stronger effect = lower value 0.996 | locus YOR184W, strain ser1, stronger effect = lower value 0.954 | locus YOR316C, strain cot1, stronger effect = lower value 0.992 | locus YPL055C, strain LGE1, stronger effect = lower value 0.98 | locus YPL241C, strain CIN2, stronger effect = lower value 1 | locus YPR119W, strain clb2, stronger effect = lower value 0.984 | locus YPR141C, strain kar3, stronger effect = lower value 0.988 | locus YPR163C, strain tif3, stronger effect = lower value 0.981 | locus YPR167C, strain met16, stronger effect = lower value 1.01 | strain wtn01, stronger effect = lower value 0.997
0.912 (inactive) and 0.258 (active): locus YJL095W, strain BCK1, stronger effect = lower value
0.995 (inactive) and 0.14 (active): locus YHR030C, strain SLT2, stronger effect = lower value
active: locus YAL021C, strain ccr4, stronger effect = lower value 0.0688 | locus YAL026C, strain drs2, stronger effect = lower value 0.0657 | locus YAL030W, strain snc1, stronger effect = lower value 0.0593 | locus YBL061C, strain skt5, stronger effect = lower value 0.0642 | locus YBR009C, strain hhf1, stronger effect = lower value 0.0641 | locus YBR021W, strain FUR4, stronger effect = lower value 0.749 | locus YBR023C, strain chs3, stronger effect = lower value 0.0641 | locus YBR171W, strain sec66, stronger effect = lower value 0.0804 | locus YBR231C, strain swc5, stronger effect = lower value 0.0684 | locus YBR279W, strain paf1, stronger effect = lower value 0.0627 | locus YCL011C, strain gbp2, stronger effect = lower value 0.0631 | locus YCL016C, strain dcc1, stronger effect = lower value 0.0699 | locus YCL069W, strain vba3, stronger effect = lower value 0.0614 | locus YCR088W, strain abp1, stronger effect = lower value 0.0617 | locus YDL005C, strain med2, stronger effect = lower value 0.0736 | locus YDL040C, strain nat1, stronger effect = lower value 0.0719 | locus YDR001C, strain nth1, stronger effect = lower value 0.0593 | locus YDR069C, strain doa4, stronger effect = lower value 0.0664 | locus YDR137W, strain rgp1, stronger effect = lower value 0.0931 | locus YDR159W, strain sac3, stronger effect = lower value 0.1 | locus YDR195W, strain ref2 0.158 | locus YDR297W, strain sur2, stronger effect = lower value 0.0635 | locus YDR334W, strain swr1, stronger effect = lower value 0.0662 | locus YDR335W, strain msn5, stronger effect = lower value 0.0594 | locus YDR392W, strain spt3, stronger effect = lower value 0.0804 | locus YEL003W, strain gim4, stronger effect = lower value 0.0568 | locus YEL037C, strain rad23, stronger effect = lower value 0.0591 | locus YEL061C, strain CIN8 (second series), stronger effect = lower value 0.0651 | locus YER015W, strain faa2, stronger effect = lower value 0.0671 | locus YER016W, strain bim1, stronger effect = lower value 0.0697 | locus YER111C, strain swi4, stronger effect = lower value 0.0727 | locus YER155C, strain BEM2 (second series), stronger effect = lower value 0.0937 | locus YFR010W, strain ubp6, stronger effect = lower value 0.0726 | locus YGL167C, strain pmr1, stronger effect = lower value 0.837 | locus YGL173C, strain kem1, stronger effect = lower value 0.0679 | locus YGL227W, strain vid30, stronger effect = lower value 0.0676 | locus YGL240W, strain doc1, stronger effect = lower value 0.0832 | locus YGL253W, strain hxk2, stronger effect = lower value 0.058 | locus YHR013C, strain ard1, stronger effect = lower value 0.119 | locus YHR027C, strain rpn1, stronger effect = lower value 0.0623 | locus YHR079C, strain IRE1, stronger effect = lower value 0.167 | locus YHR142W, strain chs7, stronger effect = lower value 0.0755 | locus YJL092W, strain hpr5, stronger effect = lower value 0.0645 | locus YJL095W, strain BCK1 (second series), stronger effect = lower value 0.0585 | locus YJL115W, strain asf1, stronger effect = lower value 0.0787 | locus YJL129C, strain trk1, stronger effect = lower value 0.079 | locus YJL154C, strain vps35, stronger effect = lower value 0.0655 | locus YJL164C, strain tpk1, stronger effect = lower value 0.0649 | locus YJL166W, strain qcr8, stronger effect = lower value 0.0654 | locus YJL187C, strain SWE1, stronger effect = lower value 0.0616 | locus YJR066W, strain TOR1, stronger effect = lower value 0.791 | locus YKL160W, strain elf1, stronger effect = lower value 0.0818 | locus YKR001C, strain vps1, stronger effect = lower value 0.686 | locus YKR026C, strain gcn3, stronger effect = lower value 0.0715 | locus YKR091W, strain srl3, stronger effect = lower value 0.0677 | locus YLL001W, strain dnm1, stronger effect = lower value 0.064 | locus YLL026W, stronger effect = lower value 0.059 | locus YLL041C, strain sdh2, stronger effect = lower value 0.0644 | locus YLR027C, strain aat2, stronger effect = lower value 0.0617 | locus YLR113W, strain HOG1, stronger effect = lower value 0.166 | locus YLR221C, strain rsa3, stronger effect = lower value 0.0654 | locus YLR258W, strain gsy2, stronger effect = lower value 0.0637 | locus YLR262C, strain YPT6 (second series), stronger effect = lower value 0.0738 | locus YLR320W, strain mms22, stronger effect = lower value 0.08 | locus YLR342W, strain FKS1, stronger effect = lower value 0.0831 | locus YLR357W, strain rsc2, stronger effect = lower value 0.132 | locus YLR370C, strain arc18, stronger effect = lower value 0.0619 | locus YLR384C, strain iki3, stronger effect = lower value 0.0611 | locus YML120C, strain ndi1, stronger effect = lower value 0.0599 | locus YMR058W, strain fet3, stronger effect = lower value 0.0666 | locus YMR125W, strain sto1, stronger effect = lower value 0.0985 | locus YMR129W, stronger effect = lower value 0.0605 | locus YMR205C, strain PFK2, stronger effect = lower value 0.112 | locus YMR231W, strain pep5, stronger effect = lower value 0.0717 | locus YNL071W, strain lat1, stronger effect = lower value 0.0629 | locus YNL183C, strain NPR1, stronger effect = lower value 0.73 | locus YNL209W, strain ssb2, stronger effect = lower value 0.0644 | locus YNL248C, strain rpa49, stronger effect = lower value 0.0829 | locus YNL322C, strain KRE1 (second series), stronger effect = lower value 0.0768 | locus YNR049C, strain mso1, stronger effect = lower value 0.0601 | locus YOR001W, strain rrp6, stronger effect = lower value 0.0755 | locus YOR070C, strain gyp1, stronger effect = lower value 0.0589 | locus YOR080W, strain dia2, stronger effect = lower value 0.0709 | locus YOR083W, strain WHI5, stronger effect = lower value 0.0783 | locus YOR106W, strain vam3, stronger effect = lower value 0.0737 | locus YOR231W, strain MKK1, stronger effect = lower value 0.451 | locus YOR265W, strain rbl2, stronger effect = lower value 0.0618 | locus YOR270C, strain vph1, stronger effect = lower value 0.103 | locus YOR290C, strain snf2, stronger effect = lower value 0.0712 | locus YPL051W, strain arl3, stronger effect = lower value 0.0738 | locus YPL078C, strain atp4, stronger effect = lower value 0.0749 | locus YPL106C, strain sse1, stronger effect = lower value 0.108 | locus YPL240C, strain hsp82, stronger effect = lower value 0.0673 | locus YPL256C, strain CLN2, stronger effect = lower value 0.347
